This is a sample that favours compounds with a hit; in the whole collection about 3.3% have one here.
Tau fluor cs – counter-screen for tau fibril formation inhibitors; tau K18 P301L Alexa594 fluorescence, heparin fibrillization; Potency, µM (titrated, usually from 57.7 µM), for inactives: top-dose activity change, negative = decrease; actives 0.93% (n = 280,000); AID 1463; note: nearly all actives have a fitted effect of over 55% in size
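Human tau K18 P301L (15 uM unlabeled, 0.24 uM Alexa 594-labeled) in 100 mM sodium acetate pH 7 with 20 uM heparin, 6 hr at 37 C. ThT 30 uM added, 1 hr ambient; Alexa 594 FP and total fluorescence read at 555/632 nm.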
Tau ThT inhib – blocks human tau fibril formation measured by thioflavin T; actives 2.1% (n = 270,000); P10636; Potency, µM (doses to about 57.4 µM), without a hit: at the top dose activity, negative = inhibition, usual class: inhibitors; recombinant tau K18 P301L (four-repeat tau fragment), heparin-induced fibrillization, ThT fluorescence; note: nearly all actives have a fitted effect of over 55% in size
Target sequence (P10636 561-689 P618L limits assumed): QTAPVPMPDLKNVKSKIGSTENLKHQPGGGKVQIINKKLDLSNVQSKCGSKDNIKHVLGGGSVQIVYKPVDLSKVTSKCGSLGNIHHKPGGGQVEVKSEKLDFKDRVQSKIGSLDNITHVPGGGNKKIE
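Heparin-induced (20 uM) aggregation of recombinant human K18 P301L tau, 15 uM unlabeled with 0.24 uM labeled, pH 7 acetate buffer, 6 hr at 37 C with compound. Fibrils quantified by 30 uM ThT fluorescence after 1 hr ambient incubation.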
Tau fibril FP – inhibitors of human tau fibril formation; K18 P301L tau heparin fibrillization, Alexa594 FP, 6 h; Potency, µM (titrated, usually from 57.7 µM), for inactives: at the highest dose activity, negative = inhibition, hits mostly inhibitors; actives 0.39% (n = 280,000); AID 1468; note: nearly all actives have a fitted effect of over 55% in size
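Steps: dispense K18 P301L tau (15 uM plus 0.24 uM Alexa 594 tracer, final) in pH 7 sodium acetate; add compound; add heparin (20 uM final); incubate 6 hr, 37 C; add ThT (30 uM final); after 1 hr ambient, read FP.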
NPSR antag – antagonists of human neuropeptide S receptor cAMP signaling. actives 1% (n = 220,000). AID 1461. CHO-NPSR cells, cAMP TR-FRET, antagonist mode. Q6W5P4. Potency, µM (doses to about 38.3 µM), without a hit: top-dose activity change, negative = inhibition, hits mostly inhibitors; note: nearly all actives have a fitted effect of over 50% in size
Target sequence (Q6W5P4 whole entry, looked up): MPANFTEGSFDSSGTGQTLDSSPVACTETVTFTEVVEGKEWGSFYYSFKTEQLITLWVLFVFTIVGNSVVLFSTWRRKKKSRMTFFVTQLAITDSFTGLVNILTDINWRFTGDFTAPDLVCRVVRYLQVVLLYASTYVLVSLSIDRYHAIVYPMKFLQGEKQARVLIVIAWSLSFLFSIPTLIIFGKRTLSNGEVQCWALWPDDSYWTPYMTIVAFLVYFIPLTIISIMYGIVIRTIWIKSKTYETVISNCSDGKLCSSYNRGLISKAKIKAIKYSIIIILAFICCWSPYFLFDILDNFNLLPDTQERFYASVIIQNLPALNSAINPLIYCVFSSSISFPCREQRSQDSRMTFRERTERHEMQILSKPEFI
Luc counter – Kinase-Glo luciferase inhibition (counter-screen); Kinase-Glo luciferase, ATP luminescence, 8 min; Potency, µM (highest dose often 38.3 µM), inactives show at the highest dose activity change, negative = inhibition, most hits filed as inhibitors; actives 0.28% (n = 200,000); AID 1379; note: nearly all actives have a fitted effect of over 60% in size
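Recombinant Kinase-Glo luciferase, 10 uM ATP (linear range), luciferin; imidazole pH 7.2 / KCl / MgCl2 / Tween / BSA buffer; 8 min RT; luminescence.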
An asterisk follows results filed as active; ? = inconclusive; . = not tested or not shown; [ ] = dose if it differs, or a comment. Calls come from the whole dose curve; as a rule, active = well fitted curve in the direction sought with a large enough effect; inconclusive = small, poorly fitted or top-dose-only effect, or another doubt; inactive = no such curve, though single readings can be large; an effect the other way counts as inactive or inconclusive. % is set by controls: 0 for no effect and ±100 for the full control effect; potency is the fitted concentration of half-maximal effect.

SMILES | Tau fluor cs | Tau ThT inhib | Tau fibril FP | NPSR antag | Luc counter
O=C(Cn1c(=O)n(Cc2ccc(C(=O)NCc3ccc4c(c3)OCO4)cc2)c(=O)c2ccccc21)Nc1cccc(Cl)c1 | -12% | 5% | ? | . | .
O=C1c2c(O)cc(O)cc2OC(c2ccc(O)c(O)c2)C1O (stereo not drawn) | -2% | ? | 3% | -7%[46.1 µM] | -10%
COc1ccc(C(=O)N=c2sc3cc(Cl)ccc3n2C)cc1 | -3% | -18% | 0% | . | .
NC(=O)CC(NC(=O)Cc1cccc2ccccc12)c1ccc(N2CCN(c3ccccc3)CC2)c([N+](=O)[O-])c1 (stereo not drawn) | ? | ? | 1% | -8% | .
CC(C)N(C)CCOC(=O)/C=C/c1ccccc1 | 6% | 3% | -4% | 9% | 1%
O=C(CCCn1c(=O)c2cccn2c2ccc(F)cc21)NCCc1ccccc1 | 4% | -6% | -7% | . | .
CCOc1ccccc1CNC(=O)c1ccc2nc(Cc3ccc(OC)cc3)oc2c1 | -17% | -14% | -2% | . | .
CC(C)=CCc1c2c(c3occ(-c4ccc(O)c(O)c4)c(=O)c3c1O)C=CC(C)(C)O2 | 3.5µM*[quencher] | ? | 25µM* | . | -5%[7.66 µM]
COC(=O)CCC(=O)OC1(C)C(=O)C2=CN(CCCOC(C)C)C(c3ccc(OC)cc3)=CC2=C(Br)C1=O (stereo not drawn) | -16% | 16µM* | ? | -20% | .
Nc1ccc2nc(SCc3ccccc3F)sc2c1 | 0.56µM*[quencher] | . | ? | 11% | .
Cc1[nH]n(-c2ccccc2)c(=O)c1/C=N/NC(=O)c1cccc([N+](=O)[O-])c1 | -15% | ? | 4% | -4%[46.1 µM] | -6%
Cc1[nH]n(-c2ccccc2)c(=O)c1/C=C1\C=NN=C1c1ccccc1 | ? | ? | -6% | ? | .
CCN(c1ccc(C)cc1C)S(=O)(=O)c1nnc(NC(=O)c2ccc(F)cc2)s1 | -10% | -13% | -10% | . | .
Oc1c(CN2CCN(c3ccccc3)CC2)cc(Br)c2cccnc12 | -13% | -14% | 1% | 7.9µM* | -2%[7.66 µM]
COC(=O)c1cnc(N2CCN(c3ccc(OC)cc3)CC2)c2ccccc12 | ? | 11µM* | -5% | . | .
Oc1ccc(NC(=S)Nc2ccc(O)cc2)cc1 | ? | 10µM* | ? | -21% | 2%
CCN1/C(=C/c2ccc3cc(C)cc(C)c3[n+]2CC)Sc2cc(C)ccc21 | ? | 4.5µM* | ? | -40% | -20%
COc1ccc2c(c1)-c1c(ssc1=S)C(C)(C)N2S(=O)(=O)c1ccc(C)cc1 | -26% | -11% | -8% | -9% | 2%
COc1ccc(N(Cc2nnc3n2CCCCC3)C(=O)Nc2ccc(Cl)cc2)cc1Cl | -1% | 2% | 6% | . | .
O=C(NCc1ccccc1)c1nc(-c2ccc(Cl)cc2)n2c1CCCCC2 | 0% | -3% | -5% | . | .
Cc1ccc(NC(=O)CCCn2nc(C)c3sc4ccccc4c3c2=O)c(Cl)c1 | -7% | -6% | 0% | . | .
CC(=O)C(C(C)=O)c1c(Cl)c(O)c(O)c2c(C(=O)c3ccccc3)coc12 | ? | 16µM* | ? | -14%[46.1 µM] | -5%
CCc1ccc(-n2nc(CO)c(C(=O)NC)n2)cc1 | 1% | 4% | 0% | . | .
CCCCCOc1ccccc1CN1C(=O)C(=O)c2cc(C)ccc21 | -18% | ? | -2% | . | .
COc1ccc(Oc2ncc3ncc(=O)n(CCC#N)c3n2)cc1 | . | . | . | . | 0%
SMILES | Tau fluor cs | Tau ThT inhib | Tau fibril FP | NPSR antag | Luc counter
Cc1ccc(-c2nn(-c3ccccc3)cc2C(=O)Nc2ccc(C)c(S(=O)(=O)N3CCOCC3)c2)cc1 | ? | -1% | 16µM* | -7% | -1%
NS(=O)(=O)c1ccc(Nc2ccc([N+](=O)[O-])c3nonc23)cc1 | -22% | 16µM* | -11% | -35% | .
Nc1c(-c2nc(-c3cccs3)no2)nnn1-c1ccc(Cl)cc1 | -1% | 5% | -10% | . | .
CCOc1cc(/C=C2\C(=O)N(Cc3ccco3)C(C)=C2C(=O)OC)ccc1O | ? | 28µM* | ? | -25% | 4%
Cc1cc2n(n1)C(c1c[nH]c3ccccc13)Nc1ccccc1-2 (stereo not drawn) | 25µM*[quencher] | ? | 28µM* | -18%[46.1 µM] | 5%
COC(=O)C(=C/C=C/N1CCOCC1)C(=O)OC | 0% | -2% | 4% | 6% | .
C#CC(=O)N(c1cccc(OC)c1)C(C(=O)NC1CCCC1)c1cccs1 (stereo not drawn) | -2% | -3% | 5% | 4µM* | -1%
Cc1ccc(NC(=O)Cn2c(O)c(N=NC(=O)c3cc([N+](=O)[O-])ccc3O)c3ccccc32)cc1 | -10% | ? | 7% | 3% | .
O=Cc1cc(N=Nc2cccc(C(=O)O)c2)ccc1O | -13% | 4µM* | -8% | -40% | -15%
CC/C(=N/Nc1ccccc1C)c1cnnc(SC)n1 | -20% | 3.5µM* | ? | -44% | -7%
Cc1ccc(/C=C2/SC(=O)NC2=S)o1 | ? | 4.5µM* | 10µM* | 13µM* | -2%
Nc1ccc2nc(-c3ccccc3)sc2c1 | -29% | ? | 12% | -11%[46.1 µM] | 7.9µM*
Cc1c(Cc2ccccc2)sc(/N=C/c2ccc3ccccc3c2)c1C(N)=O | -19% | -16% | 3% | 5% | 1%
CCN(CC)c1ccc(/C=N/NC(=O)c2ccc(Br)o2)cc1 | ? | 3.2µM* | 12% | -47% | -1%
Cc1[nH]n(-c2ccccc2)c(=O)c1/C=C1/C=c2ccccc2=N1 | -21% | 2.2µM* | 14% | -15% | 1%
Cc1ccc(C)c(S(=O)(=O)Nc2ccc(O)c(Sc3ncn[nH]3)c2)c1 | -23% | . | -5% | 14% | .
COc1ccc(CCNC(=O)c2ccc3c(c2)c(C)c(C)n3Cc2ccc(F)cc2)c(OC)c1OC | -14% | -10% | 4% | . | .
Nc1ncnc2nc(-c3ccc(C[P+](c4ccccc4)(c4ccccc4)c4ccccc4)cc3)[nH]c12 | . | . | . | . | -5%[7.66 µM]
C=CCN1C(=O)/C(=C2\SC(N3CCOCC3)=NC2=O)c2cc(Br)ccc21 | -27% | 16µM* | 9% | -16%[46.1 µM] | -5%
COc1ccc([C@H]2Oc3cc(O)cc(O)c3C(=O)C2[C@@H]2C(=O)c3c(O)cc(O)cc3O[C@@H]2c2ccc(OC)cc2)cc1 (stereo partly drawn) | -29% | ? | 18µM* | -35% | .
O=C1Nc2ccc(F)cc2C12Nc1ccccc1-c1nnc(SCc3ccccc3Cl)nc1O2 (stereo not drawn) | ? | 28µM* | ? | -4%[46.1 µM] | -7%
O=C(NN=C1CCCC1)c1ccccc1OCCOc1ccccc1 | 2% | -2% | 5% | -31% | -2%
O=C(O)CC/C(=C\c1ccc(N2CCOCC2)c([N+](=O)[O-])c1)c1nc2ccccc2s1 | -12% | 7.9µM* | -3% | -13% | -1%
Cc1ccc2nc(-c3ccc(N)cc3)sc2c1 | ? | 5.6µM* | 8% | 33% | .
CC1(C)Cc2c(sc(NC(=O)c3ccccc3)c2C(=O)O)CO1 | -13% | ? | -6% | -24% | -2%

Source: PubChem
